# Shown are actives, neighbours in structure and some others; about 4.7% of the full set was active somewhere.
# D1 agonist: agonists of human D1 dopamine receptor | HEK293 T-REx D1 cells, calcium flux, agonist mode | activation, % at 2 µM | 360,000 tested, 1% active; note: 0% is about no effect
# Target sequence (P21728 whole entry, looked up): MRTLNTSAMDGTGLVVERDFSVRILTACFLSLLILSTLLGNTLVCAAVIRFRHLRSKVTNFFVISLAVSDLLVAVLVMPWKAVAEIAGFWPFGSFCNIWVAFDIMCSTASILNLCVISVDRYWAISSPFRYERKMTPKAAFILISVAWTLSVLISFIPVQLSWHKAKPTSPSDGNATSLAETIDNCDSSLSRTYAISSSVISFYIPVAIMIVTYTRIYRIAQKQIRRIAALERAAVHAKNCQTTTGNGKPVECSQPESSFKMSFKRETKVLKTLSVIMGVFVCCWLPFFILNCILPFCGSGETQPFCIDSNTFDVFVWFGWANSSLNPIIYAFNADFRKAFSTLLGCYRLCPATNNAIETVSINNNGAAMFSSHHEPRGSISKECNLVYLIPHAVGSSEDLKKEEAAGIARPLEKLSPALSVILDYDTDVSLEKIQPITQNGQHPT
#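 Tetracycline-induced HEK293 TREx D1 cells, force-coupled to calcium signalling, were dye-loaded with a no-wash calcium kit. Compound was pin-added after a 10 s baseline. Fluorescence was read kinetically at 1 cycle/s for 180 s, with calcium rises flagged as agonism.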
# TRHR ag: agonists of human TRH receptor; P34981; activation, % at 2 µM; 360,000 tested, 0.18% active; TRHR cells, calcium flux fluo-8, FDSS agonist mode; note: 0% is about no effect
#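 In this calcium-flux screen, cells bearing human TRHR are dye-loaded with fluo-8, baselined for 10 cycles, then exposed to library compounds; positive kinetic calcium responses during the agonist phase mark hits, with TRH as control.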
# D1 antag: human D1 dopamine receptor antagonism; HEK293 TREx D1 cells, calcium flux, dopamine EC80; stronger effect = lower value; activity change, negative = inhibition, % at 10 µM; 360,000 tested, 3.2% active; AID 504652; in the data active = activity change below about -30%; note: % is set by controls: 0 for no effect and ±100 for the full control effect
#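 Kinetic fluorescence of a calcium dye serves as the read-out. D1-expressing Hek293 Trex cells, induced overnight at 30 C, are exposed to compound for 180 s before an EC80 dopamine addition, then read 180 s further.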
# TRHR enhancer: TRH receptor (human) allosteric enhancement. P34981. TRHR cells, fluo-8 calcium fluorescence, EC20 TRH enhancement. enhancement, % at 2 µM. 360,000 tested, 0.66% active. AID 493056; in the data active = enhancement above about 30%; note: 0% is about no effect
#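 TRHR-expressing cells loaded with fluo-8 calcium dye were read kinetically (ex 480/em 530) during compound addition, then stimulated with an EC20 of TRH (10 nM final). Enhancement of the Gq-mediated intracellular calcium response was scored.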
# D1 potentiator: human D1 dopamine receptor positive modulation; P21728; HEK293 TREx D1 cells, calcium flux, dopamine EC20 potentiation; potentiation, % at 10 µM; 360,000 tested, 0.036% active; in the data active = potentiation above about 30%; note: 0% is about no effect
# An asterisk follows results filed as active; / = no result shown; ! = a repeat was not active. Cut-off read from the data, not from the text of the source, unless noted: active = activation above about 30%; inactive = the rest.
SMILES,D1 agonist,TRHR ag,D1 antag,TRHR enhancer,D1 potentiator
COc1ccc(-n2ncc3c(N(C)C4CCCCC4)ncnc32)cc1,4,1,-17,-14,1
COc1ccc(NC(=O)/C(C#N)=C/c2ccc(Br)o2)cc1,6,0,-1,0,1
O=C(NC1CC2CCCC(C1)N2Cc1ccc(F)cc1)c1ccc(F)cc1 (centres undefined),4,0,-68*,-1,-9
CC(C)(C)c1ccc(S(=O)(=O)N2CCC(Oc3ccc(-n4cnnn4)cc3)CC2)cc1,1,3,2,6,-2
S=C(NCCc1c[nH]c2ccccc12)NC1CCCC1,7,1,-39*,-2,1
CC1(C)CC(=O)c2sc(NS(=O)(=O)c3ccccc3)nc2C1,-1,0,-38*,21,5
CC(C)CN(CCNC(=O)CCN1N=C(c2ccccc2)CCC1=O)CC(C)C,0,0,-3,-2,-2
c1ccc(COc2ccc(OCCN3CCCC3)cc2)cc1,48*,2,1,-2,-7
CC(C)CNC(=O)N1[C@H](c2cccs2)[C@@H](C)C(=O)[C@@H](C)[C@@H]1c1cccs1,1,0,14,3,0
COCCOC(=O)c1c(C)oc2ccc(NS(=O)(=O)c3ccc(C)cc3)cc12,11,0,-8,3,2
O=C(Nc1cccc(Br)c1)c1ccc(OC2CSC2)cc1,3,1,-36*,9,-4
COc1cccc(-c2nc(CS(=O)(=O)CC(=O)NCCc3ccc(Cl)cc3)c(C)o2)c1,5,0,-2,5,4
COc1ccc(NC(=O)Nc2nnc(N3CCCC3)s2)cc1,-1,0,-13,-3,-1
CCNC(=S)N(Cc1ccc2c(c1)OCO2)C1CC(=O)N(c2ccc(F)cc2)C1=O (centres undefined),5,1,-60*,2,-5
Cc1ccc(-c2nc(CS(=O)CC(=O)NC3CC3)c(C)o2)cc1 (centres undefined),0,0,12,3,3
O=C1c2cccc3c([N+](=O)[O-])ccc(c23)C(=O)N1Cc1cccnc1,13,9,-40*,-9,2
Cn1cc(Br)c(C(=O)NNC(=O)c2ccccc2)n1,2,0,7,32*,-7
CCCC(CCC)C(=O)Nc1cccc(-c2cn3c(n2)SCC3)c1,0,0,-5,-4,-3
Cc1cc(C(=O)NC2CCCCC2C)c2ccccc2n1 (centres undefined),2,0,14,-2,2
CCOC(=O)N1CCC(NC(=O)c2cnn3c2NC(c2ccco2)CC3C(F)(F)F)CC1 (centres undefined),2,-1,-2,32*,-8
CSCCC(NC(=O)c1ccco1)C(=O)OC(C)C(=O)NC(=O)NC1CCCCC1 (centres undefined),1,52*,3,-2,-4
S=C(NCCc1c[nH]c2ccccc12)NC1CC1,1,0,0,32*,-3
O=C(CSc1ccc(C(F)(F)F)cc1[N+](=O)[O-])Nc1ccccc1,37*,-1,-13,0,-8
NC(=O)c1c(NC(=O)c2ccncc2)sc2c1CCCCCC2,37*,2,-8,5,-9
Cc1nc(C(=O)NCc2ccccc2)sc1C1(C)CC(c2ccccc2)=NO1 (centres undefined),39*,2,30,-6,-8
SMILES,D1 agonist,TRHR ag,D1 antag,TRHR enhancer,D1 potentiator
Cc1ccc(CSc2nc3c(c(=O)[nH]2)C(c2ccncc2)C2=C(CCCC2=O)N3)cc1 (centres undefined),-3,0,-48*,-1,-4
O=C(CCNC(=O)c1ccco1)Nc1ccc(OC(F)F)c(Cl)c1,2,0,-31*,-6,-8
O=C(O)Cn1c(SCCOc2ccccc2)nc2ccccc21,4,0,-20,-3,-5
Cc1ccc(NC(=O)c2ccc(=O)n(Cc3ccccc3C)c2)c(C)c1,-1,0,17,-4,-4
COCCC1CCCCN1C(=O)c1cc(COc2cccc(C(C)=O)c2)on1 (centres undefined),12,0,-49*,0,-8
COc1ccc(S(=O)(=O)N2CCCOC2CNC(=O)C(=O)NCc2ccco2)cc1C (centres undefined),1,-1,-12,3,4
O=C(Cn1nc(Cc2ccncc2)c2ccccc2c1=O)Nc1cccc(C(F)(F)F)c1,-1,-1,-2,2,3
S=C(Nc1cccc(Cl)c1)NC1CC2CCCC(C1)N2C1CCCC1 (centres undefined),10,2,-10,-1,-11
CCOC(=O)C1CCN(C(=O)CSc2n[nH]c(-c3ccc(F)cc3)n2)CC1,-1,0,-4,2,-3
COc1ccc(NC(=O)c2ccc3c(c2)CCN3S(=O)(=O)c2ccccc2)cc1,4,0,-51*!,5,-7
CN1CCN(CCCNC(=O)c2ccc(NC(=O)C3=CSCCO3)cc2)CC1,0,0,36,-2,-5
COc1ccc(OC)c(NC(=O)c2nnn(Cc3ccc(Br)cc3F)c2N)c1,5,7,39,17,0
COCCNC(=O)/C(C#N)=C/c1c(N2CCN(C)CC2)nc2c(C)cccn2c1=O,2,0,-25,5,-6
C=CCN1C(=O)/C(=C/C=C2/N(CC)c3ccc(S(=O)(=O)N(C)C)cc3N2CC)SC1=S,118*,45*,8,9,-3
Cc1ccc(C(=O)N2CCCCC2CCN2CCCCC2)cc1 (centres undefined),1,0,-2,11,-1
Cc1nn(Cc2c(F)c(F)c(F)c(F)c2F)c(C)c1NC(=O)c1ccc(COc2ccccc2Cl)cc1,6,0,-34*,-2,-9
COc1ccccc1CN1C2CCCC1CC(NC(=O)/C=C/c1ccccc1)C2 (centres undefined),0,0,-12,32*,3
O=C(NCCN1CCN(c2ccccc2F)CC1)C1COc2ccccc2C1 (centres undefined),-2,0,-57*,6,-5
O=C(OCn1nnc2ccccc2c1=O)c1cc2ccccc2o1,2,0,-32*,-2,-5
CCn1c(C(=O)N2CCC(C(=O)N3CCN(c4cc(C)ccc4C)CC3)CC2)cc2sccc21,-1,0,-36*,4,-3
CCOC(=O)C1CN(S(=O)(=O)c2ccc(C)cc2)c2ccccc2O1 (centres undefined),6,2,-45*,-1,-6
c1cc2c(cc1C1CCCCC1)c1c3n2CCCNC3CCC1 (centres undefined),122*,-1,-7,-2,18
Cc1ccc(NC(=O)N2C3CCCC2CC(NC(=O)C2CC2)C3)cc1 (centres undefined),1,0,-5,30*,-4
CCC(CC)C(=O)NCCc1ccc(S(N)(=O)=O)cc1,1,1,-42*,1,-3

# Compound activity: PubChem BioAssay, National Center for Advancing Translational Sciences (NCATS)
